# Measured values taken from paper PMC5540273 (PLoS ONE, 2017).
# “And” between values parts separate entries of the source, which are not always exact repeats. Identical values can stand only once. Like-named read-outs stand apart in the source and are kept apart here.
# Assays:
# FGFR4 = conditions: concentration: 1 μM, replicates: in singlicate; n = 1
# FGR = conditions: concentration: 1 μM, replicates: in singlicate, n = 1
# FLT1 = conditions: concentration: 1 μM, replicates: in singlicate, n = 1
# FLT3-autoinhibited = conditions: concentration: 1 μM, replicates: in singlicate, n = 1
# FLT3 = conditions: concentration: 1 μM, replicates: in singlicate, n = 1
# FLT4 = conditions: concentration: 1 μM, replicates: in singlicate; n = 1
# FRK = conditions: concentration: 1 μM, replicates: in singlicate, n = 1
# FYN = conditions: concentration: 1 μM, replicates: in singlicate, n = 1
# GAK = conditions: concentration: 1 μM, replicates: in singlicate, n = 1
# GCN2(Kin.Dom.2,S808G) = test system: T1, GCN2(Kin.Dom.2,S808G); conditions: concentration: 1 μM, replicates: in singlicate, n = 1
# T1 construct: gene EIF2AK4
# 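Further: KINOMEscan kinase panel screen.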
Structure (SMILES),%Inh (FGFR4) [%],%Inh (FGR) [%],%Inh (FLT1) [%],%Inh (FLT3-autoinhibited) [%],%Inh (FLT3) [%],%Inh (FLT4) [%],%Inh (FRK) [%],%Inh (FYN) [%],%Inh (GAK) [%],"%Inh (GCN2(Kin.Dom.2,S808G)) [%]",%Inh (FGR; 1 µM),%Inh (FLT1; 1 µM),%Inh (FLT3-autoinhibited; 1 µM),%Inh (FLT3; 1 µM),%Inh (FRK; 1 µM),%Inh (FYN; 1 µM),%Inh (GAK; 1 µM),"%Inh (GCN2(Kin.Dom.2,S808G); 1 µM)"
Cc1ccc(NC(=O)c2cccc(C#N)c2)cc1-c1ccc(C(=O)Nc2ccncc2)cc1 [GSK1398463],25,47,33,21,0,12,92.9,22,14,0,–,–,–,–,–,–,–,–
Clc1ccc(-c2cc(-c3c[nH]nc3-c3ccccn3)ccn2)cc1 [GW681251],13,11,20,0,0,0,0,10,74,7,–,–,–,–,–,–,–,–
Nc1nccc2scc(-c3ccc4c(c3)CCN4C(=O)Cc3cc(F)ccc3F)c12 [GSK2587663],7,40,37,0,0,0,11,12,0,13,–,–,–,–,–,–,–,–
CCc1nc(-c2cccc(N(C)S(=O)(=O)c3ccccc3)c2)c(-c2ccnc(Nc3ccc(N4CCN(C(C)=O)CC4)nc3)n2)s1 [GSK1645895],0,73,24,18,0,14,0,40,85,4,–,–,–,–,–,–,–,–
O=C(CCO)NCCn1ccc2ncnc(Nc3ccc(Oc4cccc(C(F)(F)F)c4)c(Cl)c3)c21,0,5,0,0,0,0,0,0,0,0,–,–,–,–,–,–,–,–
C[C@@H]1CCN(C(=O)CO)C[C@@H]1N(C)c1ncnc2[nH]ccc12,0,0,0,0,0,0,3,0,0,7,–,–,–,–,–,–,–,–
Cn1ccc2ncnc(Oc3ccc(NC(=O)Nc4cccnc4)c(Cl)c3)c21,0,0,2,0,0,37,0,0,0,0,–,–,–,–,–,–,–,–
C[C@H]1CC[C@@H](C(=O)Nc2ccccc2)CN1c1cc(-c2ccc3c(N)n[nH]c3c2)nc(N)n1 [GSK2283293],0,27,13,0,0,4,5,0,0,0,–,–,–,–,–,–,–,–
COc1ccc(-c2nc3n(c2-c2ccncc2)CCC3)cc1 [SKF-104493],8,–,–,–,–,0,–,–,–,–,19% and 8%,6% and 11%,22% and 0%,9% and 0%,5% and 0%,0% and 28%,13% and 41%,27% and 0%
Cn1ccc2ncnc(Nc3ccc(Oc4cccc(Cl)c4)c(Cl)c3)c21,0,0,0,17,0,18,4,1,0,28,–,–,–,–,–,–,–,–
COc1ccc(-c2oc3ncnc(N)c3c2-c2ccc(OC)cc2)cc1 [SB-589132],3,43,21,18,13,12,17,46,48,41,–,–,–,–,–,–,–,–
OCCOCCn1ccc2ncnc(Nc3ccc(Oc4cccc(Cl)c4)c(Cl)c3)c21,0,2,0,0,0,0,0,0,0,0,–,–,–,–,–,–,–,–
FC(F)(F)c1ccc(-c2cc(-c3c[nH]nc3-c3ccccn3)ccn2)cc1 [GW599550],0,14,20,0,0,17,0,38,46,0,–,–,–,–,–,–,–,–
COc1ccc(NC(=O)c2ccc(-c3cc(-c4nnc(C)o4)ccc3C)cc2)cc1 [GW595885],0,10,19,0,0,0,10,6,0,14,–,–,–,–,–,–,–,–
COc1ccc(Nc2nccc(N3CCC(NC(=O)c4cccc(NC(C)=O)c4)C3)n2)cc1 (stereo not shown) [GSK1379732],3,27,23,0,0,6,0,0,16,9,–,–,–,–,–,–,–,–
CCCc1ccc(S(=O)(=O)NC2CCN(c3ccnc(Nc4ccc(OC)cc4)n3)C2)cc1 (stereo not shown) [GSK1379737],8,12,3,0,26,9,0,7,0,33,–,–,–,–,–,–,–,–
Cl.c1ccc(Cn2ccc3cc(Nc4ncnc5ccccc45)ccc32)cc1 [GW275568],8,21,24,11,0,8,0,25,25,0,–,–,–,–,–,–,–,–

Structure (SMILES),%Inh (FGFR4) [%],%Inh (FGR) [%],%Inh (FLT1) [%],%Inh (FLT3-autoinhibited) [%],%Inh (FLT3) [%],%Inh (FLT4) [%],%Inh (FRK) [%],%Inh (FYN) [%],%Inh (GAK) [%],"%Inh (GCN2(Kin.Dom.2,S808G)) [%]",%Inh (FGR; 1 µM),%Inh (FLT1; 1 µM),%Inh (FLT3-autoinhibited; 1 µM),%Inh (FLT3; 1 µM),%Inh (FRK; 1 µM),%Inh (FYN; 1 µM),%Inh (GAK; 1 µM),"%Inh (GCN2(Kin.Dom.2,S808G); 1 µM)"
Clc1cccc(-c2nc(Nc3ccncc3)c3ccccc3n2)c1 [GW873004],0,55,34,0,17,52,29,0,3,0,–,–,–,–,–,–,–,–
Cl.Fc1ccccc1COc1ccc(Nc2ncnc3ccc(-c4nnc(C(F)(F)F)o4)cc23)cc1Cl [GW424170],0,6,18,0,0,3,0,0,0,0,–,–,–,–,–,–,–,–
Cc1ccc(O)cc1Nc1cc(C(F)(F)F)nc2ccc(-c3ccncc3)cc12 [GW630823],5,22,14,0,27,13,14,7,4,0,–,–,–,–,–,–,–,–
O=C(NCCCN1CCCC1=O)c1cnc(NCc2cc(Cl)ccc2Cl)nc1NC1CCNCC1,0,1,0,0,0,7,0,6,0,0,–,–,–,–,–,–,–,–
Clc1cc(Nc2ncnc3cc[nH]c23)ccc1OCc1ccccn1,4,24,0,5,7,0,15,0,3,0,–,–,–,–,–,–,–,–
Nc1nc(-c2ccc3c(N)n[nH]c3c2)cc(N2CCC[C@@H](C(=O)Nc3ccccc3)C2)n1.O=C(O)C(F)(F)F.O=C(O)C(F)(F)F [GSK2288359],8,15,6,29,0,0,0,38,0,0,–,–,–,–,–,–,–,–
c1ccc(-c2ccc3c(-c4ccnc(Nc5ccc6c(c5)OCCO6)n4)cnn3n2)cc1 [GW818941],10,23,31,18,36,36,9,32,28,11,–,–,–,–,–,–,–,–
Cl.Cn1ccc(-c2cccc(Nc3ccnc4cc(-c5nccs5)ccc34)c2)n1 [GW525701],0,53,0,0,0,7,0,3,19,0,–,–,–,–,–,–,–,–
CNc1nccc(-c2c(-c3ccc(F)cc3)ncn2CCCN2CCOCC2)n1 [SB-222516],0,10,1,14,15,5,0,0,0,0,–,–,–,–,–,–,–,–
O=C(Nc1ccccc1F)NC1CCN(c2ccnc(Nc3ccc(F)cc3)n2)C1 (stereo not shown) [GSK1379722],7,9,26,0,1,14,9,0,0,4,–,–,–,–,–,–,–,–
Cl.O=S(=O)(c1cccc(F)c1)c1ccc(Nc2ncnc3cc(Br)sc23)cc1Cl [GSK306886],30,24,20,0,0,98.1,0,41,3,0,–,–,–,–,–,–,–,–
CS(=O)(=O)CCNCc1nc(-c2ccc3ncnc(Nc4ccc(OCc5cccc(F)c5)c(Cl)c4)c3c2)cs1.Cl [GW583340],0,11,10,0,0,0,0,35,19,0,–,–,–,–,–,–,–,–
Nc1n[nH]c2nnc(-c3ccccc3)cc12 [SB-517389],14,29,12,1,0,0,6,28,10,10,–,–,–,–,–,–,–,–
CNc1nccc(-c2c(-c3ccc(F)cc3)ncn2C2CCN(C)CC2)n1 [SB-222903],0,0,0,0,0,0,0,0,6,3,–,–,–,–,–,–,–,–
Fc1cccc(COc2ccc(Nc3ncnc4cc[nH]c34)cc2Cl)c1,11,18,6,16,0,0,21,13,14,0,–,–,–,–,–,–,–,–
CC(C)(C)c1ccc(-n2cnc3c(N)ncnc32)cc1 [SKF-97263],10,30,7,17,6,15,0,2,9,11,–,–,–,–,–,–,–,–
Cc1ccc(C)c(NC(=O)NCCNc2ccnc(Nc3ccc(F)cc3)n2)c1 [GSK1379878],0,4,24,0,0,0,0,0,0,0,–,–,–,–,–,–,–,–
